# Reference: the supplement of paper PMC10338343
# ± gives the standard deviation.
# Tested on: MILI (PIWIL2) piRISC loaded with L1MC piRNA (26 nt)
# Assay: pre-steady-state target cleavage rate (min^-1); guide: L1MC piRNA 5'p-UAACUAAAUACUAUGCAAGCUGUAGG; MIWI and MILI are mouse PIWI proteins and EfPiwi is from a freshwater sponge; tags in brackets are library labels; higher = faster piRNA-guided slicing of the target
# Details: auxiliary factor: 500 nM mouse GTSF1
# In short: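 Sequencing of uncleaved targets, normalised to depth and to weakly complementary targets, was the readout of this Cleave-'n-Seq assay. A transcribed, DNA-blocked target RNA library (0.1 nM) was mixed with 1 nM active affinity-purified piRISC carrying one synthetic guide, with or without 500 nM GTSF1 partner protein, in HEPES–potassium acetate buffer at 33 °C for 0–8 or 0–960 min. Three trials were pooled, k3 was capped at 0.0001 min^-1, and a burst-and-steady-state fit gave the pre-steady-state cleavage rate.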
row,Sequence,pre-steady-state target cleavage rate
1,UCCUGGAUGUGCUACCAUAGUAUUUAGUAA,0.0454 ± 0.011
2,UCCUCCUACAGCUUGCAUAGUAUUAACUUA,0.0722 ± 0.018
3,UCCUGGAACAGCUUGCAAAGUAUUUACUUA,0.122 ± 0.027
4,UCCUGGAACAGCUUGCAUAGGAUUUAGUUA,0.00777 ± 0.0035
5,UCCUGCUACACCUUGCAUAGUAUUUACAAA,0.144 ± 0.039
6,UCCUCCUACAGCUUGCAUAGUUAAUUCAAA,0.0506 ± 0.016
7,UCCUGGUAGAGCUUGCAUAGUAUUUACUUA,0.0436 ± 0.012
8,UCCUGGAACUGCUUGCAUAGUAUUUUCAAA,0.0118 ± 0.0046
9,UCCUGGAUCAGCUUGCAUUGUAUUUACAAA,0.0117 ± 0.005
10,UCCUGGAUGUGCUUGCAAAGUAUUUAGAAA,0.0118 ± 0.0048
11,UCCUGGAUGUCCAUGCAUUGUAUUUAGUUA,0.0108 ± 0.0042
12,UCCUCCUACAGCUUGGUUAGUAUUUACAAA,0.0445 ± 0.012
13,UCCUGGAUCAGCUUGCAUAGAAUUUAGUAA,0.0373 ± 0.011
14,UCCUGGAUGAGCUUGCAUUAGUAUUUAGUUA,0.00494 ± 0.0045
15,UCCUGGAUCAGCUUGCUAAGUAUUUUCAAA,0.00483 ± 0.0036
16,UCCUGGUACAGCUACGAUAGUAUUUAGUAA,0.183 ± 0.034
17,UCCUGGAUGUCCAUGCAAAGUAUUUAGUUA,0.0101 ± 0.0043

row,Sequence,pre-steady-state target cleavage rate
1,UCCUGGAUGUCGAACGAUGGUAUUUAGUUA,< 0.0001
2,UCCUGGAACAGCUUGCAUACUAUUUUCAAA,0.0161 ± 0.0061
3,UCCUGGAUGACGAUGCAUAGUAUUUACAAA,0.0245 ± 0.011
4,UCCUGGAUGUCGUUGCAUAGUAUUUAUGUUA,0.137 ± 0.04
5,UCCUGGAUGUCCUUGCAUAGUAUAUUGUUA,0.0329 ± 0.0079
6,UCCUGGAUCAGCUUCGAUAGUAUUUAGAAA,0.0608 ± 0.017
7,UCCUGGAUGAGCUUGCAUAGUAUUUGUUA,0.118 ± 0.028
8,UCCUGCUACAGCAACCAUAGUAUUUAGUAA,0.35 ± 0.063
9,UCCUGGAACAGCUUGCAUAGUAUAUACUUA,0.0233 ± 0.01
10,UCCUGGAUGUCCUUGCAUAGUAUAAUGUUA,0.0286 ± 0.011
11,UCCUGGAUGUCGAUGCAUAGUAUUUAGCUUA,0.0496 ± 0.014
12,UCCUGGAUGUCGAACCAUAGUAUUUAGUUU [g2:g15:cont:t1U],0.00385 ± 0.0021
13,UCCUGGAUCAGCUUGCAUAGAAUUUACUUA,0.021 ± 0.0075
14,UCCUGGAUGUCGUUGCAUAGUAUUUACGUUA,0.231 ± 0.064
15,UCCUGGAUGUCGAACGUAUGUAUUUAUUUA,< 0.0001
16,UCCUGGAUGUCCUAGCAUAGUAUUUUGUUA,0.0105 ± 0.0061
17,UCCUGGUACAGCUUGCAUAGAUUUUAGAAA,0.00722 ± 0.0042

# Same assay, conditions: auxiliary factor: none (no GTSF1)
row,Sequence,pre-steady-state target cleavage rate
1,UCCUGGAUGUCGAACGUAUCUAUUUAGUCUA,< 0.0001
2,UCCUGGAUGUCGAUGCAUACUAUUUUGUUA,< 0.0001
3,UCCUGGAUGUCGAACCAAAGUAUUUAGUAA,< 0.0001
4,UCCUGGAUGUCGAACCAUAGUAUUAUGUUA,< 0.0001
5,UCCUGGAUGUCGAACCAUAGUAAAUAGUUA,< 0.0001
6,UCCUGGAUGUCGAACGAAAGUAUAUAGUUA,< 0.0001
